Inconclusive results are not listed. Calls of active or inactive are those of the source. The calls were made as follows: active = hit-call score of the fitted dose curve at least 0.9, where 1 is the maximum; inconclusive = response in the unintended direction; inactive = score below 0.9.
assay: ACEA_ER_AUC_viability: ACEA Biosciences xCELLigence Real-Time Cell Analysis on Estrogen Receptor Agonism for Viability (AID 2283782);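 also: hit means loss of impedance signal meaning reduced cell growth or viability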
Summary of the method: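 Viability endpoint: reduced impedance area under the curve relative to DMSO, recorded by real-time electrode sensing over ~80 h of continuous exposure. Duplicate plates of T47D in hormone-depleted medium; eight concentrations, 1:4 dilutions, 100 uM maximum.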

**Q.** Which AC50 does the source give for `CC(C)(N=C=O)c1cccc(C(C)(C)N=C=O)c1` here?
**A.** 33.1 µM (active)

**Q.** For `CCC(=O)OCCOc1ccccc1`, which outcome is on record?
**A.** inactive

**Q.** For `CCCCCCOC(=O)CCC`, which outcome is on record?
**A.** inactive

**Q.** Which outcome does the source give for `CCOC(=O)CCc1ccccc1` here?
**A.** inactive

**Q.** For `CC=CC=CCOC(=O)C(C)C`, which AC50 is on record?
**A.** 76.8 µM (active)

**Q.** For `CC1(C)CCC[C@]2(C)[C@H]3CCO[C@]3(C)CC[C@@H]12`, which AC50 is on record?
**A.** 76.2 µM (active)

**Q.** For `O=CN1CCOCC1`, which outcome is on record?
**A.** inactive

**Q.** For `C=CCN(CC=C)CC=C`, which AC50 is on record?
**A.** 61.2 µM (active)

**Q.** For `CCCCCC(=O)CC`, which outcome is on record?
**A.** inactive

**Q.** With `COC(C)(C)CC(C)=O` as the molecule, how does the outcome read?
**A.** inactive

**Q.** Which AC50 does the source give for `C=C(C)CNCC` here?
**A.** 25.7 µM (active)

**Q.** With `CCc1ncc(C)[nH]1` as the molecule, how does the outcome read?
**A.** inactive

**Q.** For `CCOC(=O)CN`, which outcome is on record?
**A.** inactive

**Q.** Which outcome does the source give for `CC(C)CC(C)CC(O)CC(C)C` (stereo unspecified) here?
**A.** inactive

**Q.** With `CC(=O)Nc1ccc(C(=O)CCl)cc1` as the molecule, how does the AC50 read?
**A.** 21.5 µM (active)

**Q.** For `CCOCCOCCOCC`, which outcome is on record?
**A.** inactive

**Q.** Which outcome does the source give for `C=C(C)[C@H]1CC=C(C)C(=O)C1` here?
**A.** inactive

**Q.** With `Cc1cc(CCC(=O)OCCOCCOCCOC(=O)CCc2cc(C)c(O)c(C(C)(C)C)c2)cc(C(C)(C)C)c1O` as the molecule, how does the outcome read?
**A.** inactive

**Q.** With `COCCOC(=O)c1ccccc1C(=O)OCCOC` as the molecule, how does the outcome read?
**A.** inactive

**Q.** Which AC50 does the source give for `Cc1ccc(OC(=O)c2ccccc2O)cc1` here?
**A.** 50 µM (active)

**Q.** For `CC(C)=CCCC(C)CCOC=O` (stereo unspecified), which AC50 is on record?
**A.** 50 µM (active)

**Q.** With `C=C(C#N)C(=O)OCC` as the molecule, how does the AC50 read?
**A.** 78.9 µM (active)

**Q.** Which outcome does the source give for `CC(=O)C(C)O` (stereo unspecified) here?
**A.** inactive

**Q.** With `O=C1OC2(c3ccccc31)c1ccc(O)c(Br)c1Oc1c2ccc(O)c1Br` as the molecule, how does the outcome read?
**A.** inactive

**Q.** With `Brc1ccc(Br)c(Br)c1` as the molecule, how does the AC50 read?
**A.** 34.9 µM (active)

**Q.** With `CC(C)CCOC(=O)c1ccccc1` as the molecule, how does the outcome read?
**A.** inactive

**Q.** With `C=CC(=C)CCCC(C)(C)OC(C)=O` as the molecule, how does the outcome read?
**A.** inactive

**Q.** With `C=C(C)C(=O)OCC(CC)(COC(=O)C(=C)C)COC(=O)C(=C)C` as the molecule, how does the outcome read?
**A.** inactive

**Q.** Which outcome does the source give for `CC(=O)c1c(C)c([N+](=O)[O-])c(C(C)(C)C)c([N+](=O)[O-])c1C` here?
**A.** inactive

**Q.** With `C=Cc1ccncc1` as the molecule, how does the AC50 read?
**A.** 37.3 µM (active)

**Q.** With `Oc1c(Cl)cc(Cl)c(Cl)c1Cc1c(O)c(Cl)cc(Cl)c1Cl` as the molecule, how does the AC50 read?
**A.** 5.27 µM (active)

**Q.** For `CCCCCc1ccco1`, which AC50 is on record?
**A.** 35 µM (active)

**Q.** For `O=C(O)c1cccnc1C(=O)O`, which outcome is on record?
**A.** inactive

**Q.** With `C=CC(C)C#N` (stereo unspecified) as the molecule, how does the outcome read?
**A.** inactive

**Q.** For `CC1(C)COCN1`, which AC50 is on record?
**A.** 32.1 µM (active)

**Q.** With `O=[N+]([O-])c1cccc(Cl)c1` as the molecule, how does the outcome read?
**A.** inactive

From PubChem BioAssay (EPA / NIEHS)
